In all, about 290,000 compounds went through this assay and about 890 (0.31%) were called active. Cut-off read from the data, not from the text of the source: active = inhibition mostly above about 52% (no sharp cut-off); inactive = mostly below about 76%. For the sample, actives were picked, then their nearest neighbours and some compounds at random.
Assay: cell-free HIV fusion peptide-binding blockers – biochemical, uHTS, fluorescence dequenching, primary screen (AID 1986)
Settings: 30 min, stronger effect = higher value
[1] = measured here: repeat confirmation average inhibition, at 18.6 µM

SMILES	inhibition (at 20 µM)	inhibition [1] [%]
CC1=Nc2ccccc2/C1=C/c1sc(=S)n(-c2cccc(C(=O)O)c2)c1O	112% (active)	134
CCC(=O)Nc1cc(Cl)ccc1C(=O)O	-0.2% (inactive)	
C=CCn1c(CCC(O)COCCC)n[nH]c1=S (stereo not drawn)	-0.8% (inactive)	
Cc1sc2ncnc(SCc3ccc(C(=O)O)cc3)c2c1C	9.5% (inactive)	
COc1ccc(NC(=O)/C(C#N)=C/C=C/c2ccco2)cc1	80.7% (active)	
C/C=C(\C)CN1CCN(c2ccccc2F)CC1	-0.4% (inactive)	
Cc1cc(/C=C2\NC(=S)N(C)C2=O)ccc1N1CCCC1	143% (inactive)	
COc1ccccc1N1C(=O)C2C(C(=O)c3ccccc3)=NN(c3ccc(Br)cc3)C2C1=O (stereo not drawn)	54.9% (active)	55
COc1ccc(-n2c(O)c(/C=N/n3cnnc3)c3ccccc3c2=O)cc1	-1% (inactive)	
CCOc1ccc(C2C(C(=O)c3ccco3)=C(O)C(=O)N2Cc2cccnc2)cc1 (stereo not drawn)	0.5% (inactive)	
Cn1nnnc1SCc1ccccc1F	2.4% (inactive)	
N/C(=N\NC(=O)c1cccs1)c1cc2cc(Cl)ccc2oc1=O	2.7% (inactive)	
C=C1CCN([C@@H](C)C(=O)OCc2cccc(C)c2)S(=O)(=O)c2ccccc21	1.3% (inactive)	
S=c1[nH]nc(C2CCCCC2)o1	0.3% (inactive)	
Cc1ccc(N2C(=O)c3ccc(C(=O)O)cc3C2=O)c(C)c1	-0.3% (inactive)	
CC(=O)N1CCC(=O)Nc2ccc([N+](=O)[O-])cc21	-0.3% (inactive)	
Cc1ccc(C)c2[nH]c(=O)c(CN(Cc3nnnn3C3CCCCC3)CC3CCCO3)cc12 (stereo not drawn)	-0.9% (inactive)	
Cc1cccc(C2=N/C(=C\c3cccs3)C(=O)O2)c1	4.7% (inactive)	
CCOCCCNc1nc2c(C)cccn2c(=O)c1/C=C1\SC(=S)N(CC(C)C)C1=O	58.9% (active)	63.6
Cc1ccccc1C(=O)Nc1ccc(S(=O)(=O)Nc2onc(C)c2C)cc1	0.8% (inactive)	
COc1ccc(CCNC(=O)Cc2cc(OC)c(OC)cc2Br)cc1OC	1.9% (inactive)	
O=C(O)CCCCCN1C(=O)/C(=C\c2ccc(-c3ccc(Cl)cc3)o2)SC1=S	82.2% (active)	
COc1ccc(CCn2c(=N)c(S(=O)(=O)c3ccc(Cl)cc3)cc3c(=O)n4ccccc4nc32)cc1	195% (inactive)	
COc1ccc(OC)c(NC(=O)CN(C)S(=O)(=O)c2ccc3nc(C)sc3c2)c1	-0.6% (inactive)	
Cc1oc(-c2cc(F)ccc2F)nc1CN1CCN(C)C(=O)[C@@H]1C	1.3% (inactive)	
Cc1cc[n+](-c2[nH]c(=O)sc2/C=N/N=C(\[O-])c2ccncc2)cc1C	0% (inactive)	
COc1ccc2nc(N/C(=N/S(=O)(=O)c3cccs3)c3ccccc3Cl)sc2c1	30.6% (inactive)	
NC(=O)c1c(Nc2nc3c(F)cccc3s2)sc2c1CCCC2	59.5% (active)	
COc1ccccc1OCCNC(=O)C1CCCCC1	-0.2% (inactive)	
Cc1ccccc1CN1C(=O)C(C)S/C1=N/N=C/c1ccco1 (stereo not drawn)	4.6% (inactive)	
